Measured values taken from PubChem BioAssay AID1159580 (chemical genetic matrix, 2015).
Among all 5,500 compounds or so, about 2,000 (36%) were called active. Inconclusive results (about 18%) are left out. Some of the results follow. Unmarked numbers belong to inactive results. Rule as the data show it: active = normalized growth mostly below about 0.91 (no sharp cut-off); inconclusive = no clear call, values can overlap the other calls; inactive = mostly above about 0.92.

Assay: chemical genetic growth profiling, strain panel (AID 1159580);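 also: tested at 20 µM; growth read once vehicle control cultures reached saturation at 30 °C; 1 = growth at the plate median or of vehicle wells; lower values mean less growth of the strain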
Conditions: growth OD
[1] = S. cerevisiae deletion strains, locus YAL013W, strain DEP1, hits give low values
[2] = S. cerevisiae deletion strains, locus YDR150W, strain NUM1, hits give low values
[3] = S. cerevisiae deletion strains, locus YGR078C, strain PAC10, hits give low values
[4] = S. cerevisiae deletion strains, locus YNL128W, strain TEP1, hits give low values
[5] = S. cerevisiae deletion strains, locus YNL322C, strain KRE1, hits give low values
[6] = S. cerevisiae deletion strains, locus YPL241C, strain CIN2, hits give low values

Q: With `Cn1c(=O)c2c(ncn2CCCl)n(C)c1=O` as the molecule, how does the normalized growth [1] read?
A: 1

Q: What about the normalized growth (S. cerevisiae deletion strains, locus YBR021W, strain FUR4, hits give low values) of the same molecule?
A: 0.995

Q: And the normalized growth (S. cerevisiae deletion strains, locus YBR229C, strain ROT2, hits give low values)?
A: 0.997

Q: What about the normalized growth (S. cerevisiae deletion strains, locus YCL029C, strain bik1, hits give low values) of the same molecule?
A: 1.03

Q: And the normalized growth (S. cerevisiae deletion strains, locus YDL035C, strain GPR1, hits give low values)?
A: 1

Q: What about the normalized growth (S. cerevisiae deletion strains, locus YDL074C, strain BRE1, hits give low values) of the same molecule?
A: 0.999

Q: What about the normalized growth (S. cerevisiae deletion strains, locus YDL101C, strain DUN1, hits give low values) of the same molecule?
A: 1.01

Q: What about the normalized growth (S. cerevisiae deletion strains, locus YDL134C, strain PPH21, hits give low values) of the same molecule?
A: 1

Q: What about the normalized growth (S. cerevisiae deletion strains, locus YDL185W, strain tfp1, hits give low values) of the same molecule?
A: 1.01

Q: What about the normalized growth (S. cerevisiae deletion strains, locus YDL192W, strain arf1, hits give low values) of the same molecule?
A: 1.02

Q: What about the normalized growth (S. cerevisiae deletion strains, locus YDR101C, strain arx1, hits give low values) of the same molecule?
A: 0.995

Q: What about the normalized growth [2] of the same molecule?
A: 0.998

Q: What about the normalized growth (S. cerevisiae deletion strains, locus YDR162C, strain NBP2, hits give low values) of the same molecule?
A: 1

Q: And the normalized growth (S. cerevisiae deletion strains, locus YDR318W, strain mcm21, hits give low values)?
A: 1.02

Q: And the normalized growth (S. cerevisiae deletion strains, locus YDR388W, hits give low values)?
A: 1.01

Q: And the normalized growth (S. cerevisiae deletion strains, locus YDR502C, strain sam2, hits give low values)?
A: 1.02

Q: What about the normalized growth (S. cerevisiae deletion strains, locus YEL061C, strain CIN8, hits give low values) of the same molecule?
A: 0.998

Q: And the normalized growth (S. cerevisiae deletion strains, locus YER110C, hits give low values)?
A: 1.02

Q: And the normalized growth (S. cerevisiae deletion strains, locus YER155C, strain BEM2, hits give low values)?
A: 0.997

Q: What about the normalized growth (S. cerevisiae deletion strains, locus YER167W, strain BCK2, hits give low values) of the same molecule?
A: 1.01

Q: And the normalized growth (S. cerevisiae deletion strains, locus YGL078C, strain dbp3, hits give low values)?
A: 1.02

Q: And the normalized growth (S. cerevisiae deletion strains, locus YGL086W, strain mad1, hits give low values)?
A: 1.01

Q: And the normalized growth (S. cerevisiae deletion strains, locus YGL248W, strain PDE1, hits give low values)?
A: 1

Q: What about the normalized growth [3] of the same molecule?
A: 0.975

Q: What about the normalized growth (S. cerevisiae deletion strains, locus YGR135W, strain pre9, hits give low values) of the same molecule?
A: 0.995

Q: And the normalized growth (S. cerevisiae deletion strains, locus YGR229C, strain SMI1, hits give low values)?
A: 0.987

Q: And the normalized growth (S. cerevisiae deletion strains, locus YGR252W, strain gcn5, hits give low values)?
A: 1.03

Q: What about the normalized growth (S. cerevisiae deletion strains, locus YHR030C, strain SLT2, hits give low values) of the same molecule?
A: 1

Q: And the normalized growth (S. cerevisiae deletion strains, locus YHR079C, strain IRE1 (second series), hits give low values)?
A: 1.02

Q: And the normalized growth (S. cerevisiae deletion strains, locus YHR094C, strain hxt1, hits give low values)?
A: 1.01

Q: And the normalized growth (S. cerevisiae deletion strains, locus YHR129C, strain ARP1, hits give low values)?
A: 1

Q: And the normalized growth (S. cerevisiae deletion strains, locus YHR200W, strain rpn10, hits give low values)?
A: 1.03

Q: And the normalized growth (S. cerevisiae deletion strains, locus YIL066C, strain RNR3, hits give low values)?
A: 1.02

Q: And the normalized growth (S. cerevisiae deletion strains, locus YIL073C, strain SPO22, hits give low values)?
A: 1.08

Q: What about the normalized growth (S. cerevisiae deletion strains, locus YIL125W, strain kgd1, hits give low values) of the same molecule?
A: 1.02

Q: And the normalized growth (S. cerevisiae deletion strains, locus YIR030C, strain dcg1, hits give low values)?
A: 1.03

Q: What about the normalized growth (S. cerevisiae deletion strains, locus YJL095W, strain BCK1, hits give low values) of the same molecule?
A: 0.992

Q: And the normalized growth (S. cerevisiae deletion strains, locus YJL134W, strain LCB3, hits give low values)?
A: 1.01

Q: What about the normalized growth (S. cerevisiae deletion strains, locus YJL168C, strain set2, hits give low values) of the same molecule?
A: 1.02

Q: And the normalized growth (S. cerevisiae deletion strains, locus YJL187C, strain SWE1 (second series), hits give low values)?
A: 1

Q: And the normalized growth (S. cerevisiae deletion strains, locus YJR043C, strain POL32, hits give low values)?
A: 0.998

Q: What about the normalized growth (S. cerevisiae deletion strains, locus YJR075W, strain HOC1, hits give low values) of the same molecule?
A: 0.987

Q: What about the normalized growth (S. cerevisiae deletion strains, locus YKL009W, strain mrt4, hits give low values) of the same molecule?
A: 1.03

Q: And the normalized growth (S. cerevisiae deletion strains, locus YKL068W, hits give low values)?
A: 1.02

Q: And the normalized growth (S. cerevisiae deletion strains, locus YKL085W, strain MDH1 (second series), hits give low values)?
A: 1.01

Q: And the normalized growth (S. cerevisiae deletion strains, locus YKL085W, strain MDH1, hits give low values)?
A: 1.01

Q: And the normalized growth (S. cerevisiae deletion strains, locus YKL190W, strain CNB1, hits give low values)?
A: 1

Q: What about the normalized growth (S. cerevisiae deletion strains, locus YKR001C, strain vps1, hits give low values) of the same molecule?
A: 1.01

Q: What about the normalized growth (S. cerevisiae deletion strains, locus YLR039C, strain RIC1, hits give low values) of the same molecule?
A: 1.04

Q: And the normalized growth (S. cerevisiae deletion strains, locus YLR058C, strain SHM2, hits give low values)?
A: 1.01

Q: And the normalized growth (S. cerevisiae deletion strains, locus YLR102C, strain apc9, hits give low values)?
A: 1.03

Q: What about the normalized growth (S. cerevisiae deletion strains, locus YLR262C, strain YPT6, hits give low values) of the same molecule?
A: 1.05

Q: What about the normalized growth (S. cerevisiae deletion strains, locus YLR268W, strain sec22, hits give low values) of the same molecule?
A: 0.994

Q: And the normalized growth (S. cerevisiae deletion strains, locus YLR330W, strain CHS5, hits give low values)?
A: 1.01

Q: What about the normalized growth (S. cerevisiae deletion strains, locus YLR342W, strain FKS1 (second series), hits give low values) of the same molecule?
A: 1.01

Q: What about the normalized growth (S. cerevisiae deletion strains, locus YLR371W, strain rom2, hits give low values) of the same molecule?
A: 1.03

Q: What about the normalized growth (S. cerevisiae deletion strains, locus YLR418C, strain cdc73, hits give low values) of the same molecule?
A: 0.992

Q: What about the normalized growth (S. cerevisiae deletion strains, locus YML016C, strain PPZ1, hits give low values) of the same molecule?
A: 1

Q: And the normalized growth (S. cerevisiae deletion strains, locus YML032C, strain rad52, hits give low values)?
A: 1.03

Q: And the normalized growth (S. cerevisiae deletion strains, locus YML124C, strain tub3, hits give low values)?
A: 1.02

Q: What about the normalized growth (S. cerevisiae deletion strains, locus YMR078C, strain ctf18, hits give low values) of the same molecule?
A: 1.02

Q: What about the normalized growth (S. cerevisiae deletion strains, locus YMR223W, strain ubp8, hits give low values) of the same molecule?
A: 1.04

Q: And the normalized growth (S. cerevisiae deletion strains, locus YMR263W, strain SAP30, hits give low values)?
A: 0.995

Q: And the normalized growth (S. cerevisiae deletion strains, locus YMR307W, strain GAS1, hits give low values)?
A: 0.996

Q: What about the normalized growth (S. cerevisiae deletion strains, locus YNL067W, strain RPL9B, hits give low values) of the same molecule?
A: 1.01

Q: And the normalized growth [4]?
A: 0.999

Q: What about the normalized growth (S. cerevisiae deletion strains, locus YNL153C, strain GIM3, hits give low values) of the same molecule?
A: 0.988

Q: And the normalized growth (S. cerevisiae deletion strains, locus YNL233W, strain BNI4, hits give low values)?
A: 0.994

Q: What about the normalized growth (S. cerevisiae deletion strains, locus YNL250W, strain rad50, hits give low values) of the same molecule?
A: 1.04

Q: What about the normalized growth (S. cerevisiae deletion strains, locus YNL271C, strain bni1, hits give low values) of the same molecule?
A: 1.02

Q: And the normalized growth (S. cerevisiae deletion strains, locus YNL298W, strain CLA4, hits give low values)?
A: 1.03

Q: And the normalized growth (S. cerevisiae deletion strains, locus YNL307C, strain MCK1, hits give low values)?
A: 1.03

Q: And the normalized growth [5]?
A: 1

Q: And the normalized growth (S. cerevisiae deletion strains, locus YNR052C, strain pop2, hits give low values)?
A: 1.04

Q: What about the normalized growth (S. cerevisiae deletion strains, locus YOL006C, strain TOP1, hits give low values) of the same molecule?
A: 1.03

Q: What about the normalized growth (S. cerevisiae deletion strains, locus YOL012C, strain htz1) of the same molecule?
A: 0.951

Q: And the normalized growth (S. cerevisiae deletion strains, locus YOL147C, strain pex11, hits give low values)?
A: 1.01

Q: What about the normalized growth (S. cerevisiae deletion strains, locus YOR061W, strain CKA2, hits give low values) of the same molecule?
A: 1.01

Q: What about the normalized growth (S. cerevisiae deletion strains, locus YOR069W, strain VPS5, hits give low values) of the same molecule?
A: 1

Q: What about the normalized growth (S. cerevisiae deletion strains, locus YOR136W, strain idh2, hits give low values) of the same molecule?
A: 1.02

Q: And the normalized growth (S. cerevisiae deletion strains, locus YOR144C, strain elg1, hits give low values)?
A: 1.01

Q: And the normalized growth (S. cerevisiae deletion strains, locus YOR184W, strain ser1, hits give low values)?
A: 1.03

Q: What about the normalized growth (S. cerevisiae deletion strains, locus YOR316C, strain cot1, hits give low values) of the same molecule?
A: 1.02

Q: What about the normalized growth (S. cerevisiae deletion strains, locus YPL055C, strain LGE1, hits give low values) of the same molecule?
A: 0.999

Q: And the normalized growth [6]?
A: 1

Q: What about the normalized growth (S. cerevisiae deletion strains, locus YPR119W, strain clb2, hits give low values) of the same molecule?
A: 1.01

Q: And the normalized growth (S. cerevisiae deletion strains, locus YPR141C, strain kar3, hits give low values)?
A: 1.02

Q: And the normalized growth (S. cerevisiae deletion strains, locus YPR163C, strain tif3, hits give low values)?
A: 1.01

Q: And the normalized growth (S. cerevisiae deletion strains, locus YPR167C, strain met16, hits give low values)?
A: 1.02

Q: What about the normalized growth (S. cerevisiae deletion strains, strain wtn01, hits give low values) of the same molecule?
A: 0.997

Q: What about the normalized growth (S. cerevisiae strains, strain wild type, hits give low values) of the same molecule?
A: 1

Q: For `CCCn1c(=O)c2c(ncn2C)n(CCC)c1=O`, which normalized growth [1] is on record?
A: 0.983

Q: What about the normalized growth (S. cerevisiae deletion strains, locus YAL040C, strain CLN3, hits give low values) of the same molecule?
A: 1.13 [resistant] (active)

Q: What about the normalized growth (S. cerevisiae deletion strains, locus YCL061C, strain MRC1 (second series), hits give low values) of the same molecule?
A: 1

Q: And the normalized growth [2]?
A: 1.02

Q: What about the normalized growth (S. cerevisiae deletion strains, locus YDR363W, strain ESC2, hits give low values) of the same molecule?
A: 0.964

Q: What about the normalized growth (S. cerevisiae deletion strains, locus YER002W, strain NOP16, hits give low values) of the same molecule?
A: 0.999

Q: What about the normalized growth [3] of the same molecule?
A: 0.986

Q: And the normalized growth [4]?
A: 0.992

Q: And the normalized growth (S. cerevisiae deletion strains, locus YNL175C, strain NOP13, hits give low values)?
A: 1

Q: What about the normalized growth (S. cerevisiae deletion strains, locus YNL197C, strain WHI3, hits give low values) of the same molecule?
A: 1

Q: What about the normalized growth (S. cerevisiae deletion strains, locus YNL224C, strain SQS1, hits give low values) of the same molecule?
A: 0.988

Q: And the normalized growth [5]?
A: 0.994

Q: And the normalized growth (S. cerevisiae deletion strains, locus YOR083W, strain WHI5 (second series), hits give low values)?
A: 0.981

Q: What about the normalized growth [6] of the same molecule?
A: 1.01
